{"source": "PubChem BioAssay AID686978", "about": "(National Center for Advancing Translational Sciences (NCATS), 2013)", "note": "Among all 420,000 compounds or so, about 64,000 (15%) were called active. Inconclusive results (about 27%) are left out. Calls come from the whole dose curve; as a rule, active = well fitted inhibition curve with a large enough effect; inconclusive = small, poorly fitted or top-dose-only effect; inactive = flat fitted curve, though single readings scatter. A selection follows. A call without a number means that no potency is given here. Potency is the fitted concentration of half-maximal effect."}
{"experiment": "qHTS for Inhibitors of human tyrosyl-DNA phosphodiesterase 1 (TDP1): qHTS in cells in absence of CPT; note: nearly all actives have a fitted effect of over 55% in size", "conditions": "DT40 Tdp1-/- hTDP1 cells, no CPT, ATP luminescence, 48 h; activity change, negative = growth inhibition: at 46.2 µM (top of the series)", "procedure,_shortened": "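Luminescent ATP content (CellTiter-Glo) served as the growth readout. Knockout chicken DT40 cells expressing human TDP1 were exposed to compounds without camptothecin for a minimum 48 hr at 37 °C.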"}
{"smiles": "CN1CCc2nc(SC(C(=O)O)c3ccccc3)c(C#N)c(-c3cccs3)c2C1", "note": "(stereo not drawn)", "Potency": "inactive"}
{"smiles": "Cc1ccc(NC(=S)NCCN2CCOCC2)cc1", "Potency": "inactive"}
{"smiles": "Cc1ccc(Cn2c(C)nc3c(c2=O)c2nc4ccccc4nc2n3Cc2ccco2)cc1", "Potency": "23.1 µM (active)"}
{"smiles": "COc1ccccc1CNC(=O)CSc1nc(=O)n(Cc2ccncc2)c2c1CCC2", "Potency": "inactive"}
{"smiles": "CCCC(C(=O)NC1CCCC1)N(C(=O)Cn1nnc(-c2ccc(C)o2)n1)c1cccc(O)c1", "note": "(stereo not drawn)", "Potency": "inactive"}
{"smiles": "COc1ccc(C(=O)Nc2nc(-c3ccc(OC)cc3)c(-c3ccc([N+](=O)[O-])cc3)s2)cc1", "Potency": "9.2 µM (active)"}
{"smiles": "CCn1c(COc2cccc(OC)c2)nnc1SCC(=O)N1CCOCC1", "Potency": "inactive"}
{"smiles": "Cc1ccc(C)c(OCCC(=O)OCC(=O)c2ccc3c(c2)NC(=O)CO3)c1", "Potency": "inactive"}
{"smiles": "CCC(C)N(c1ccc(/C=C/c2ccnc3ccccc23)cc1)C(C)CC", "note": "(stereo not drawn)", "Potency": "4.47 µM (active)"}
{"smiles": "CSc1nn(Cc2cccc(C)c2)c(N)c1S(=O)(=O)c1ccccc1", "Potency": "18.4 µM (active)"}
{"smiles": "Cc1ccc(S(=O)(=O)NCCC(=O)NCc2ccc(Cl)cc2)cc1C", "Potency": "inactive"}
{"smiles": "CCSC1=NCCN1C(=O)c1ccc(S(=O)(=O)N(CC)CC)cc1", "Potency": "inactive"}
{"smiles": "COc1ccc(CCC(=O)OCC(=O)Nc2ccc(C)c(S(=O)(=O)N(C)C)c2)cc1", "Potency": "inactive"}
{"smiles": "C[C@H](NC(=O)CC[C@H]1O[C@@H](n2ccc(=O)[nH]c2=O)[C@H](O)[C@@H]1O)c1cccc2ccccc12", "Potency": "inactive"}
{"smiles": "COc1ccc(C(=O)NC2=NCCS2)c(OC)c1", "Potency": "inactive"}
{"smiles": "Cc1ccn2cc(C(=O)NC3CCN(Cc4ccccc4)CC3)nc2c1", "Potency": "inactive"}
{"smiles": "N#Cc1ccc(CN2CCN(CC(=O)Nc3ccccc3C(=O)NC3CC3)CC2)cc1", "Potency": "inactive"}
{"smiles": "COc1ccccc1C(=O)N/C(=C/c1ccco1)C(=O)Nc1ccc(C(=O)O)cc1", "Potency": "inactive"}
{"smiles": "CCOC(=O)c1nnn2c3ccccc3c(=O)n(C)c12", "Potency": "inactive"}
{"smiles": "Cc1ccc(N2C(=O)CC(N3CCSCC3)C2=O)c(C)c1", "note": "(stereo not drawn)", "Potency": "inactive"}
{"smiles": "Cc1ccc(C(=O)Nc2cc3c(cc2N2CCCC2)n(C)c(=O)c(=O)n3C)cc1", "Potency": "20.6 µM (active)"}
{"smiles": "Cc1ccc(N2C(=O)CC(NCc3ccc4c(c3)OCO4)C2=O)cc1Cl", "note": "(stereo not drawn)", "Potency": "inactive"}
{"smiles": "CN(C)/C=C(\\C#N)C(=O)c1cccnc1Oc1cccc(F)c1", "Potency": "inactive"}
{"smiles": "CCC(C)NC(=O)c1ccccc1NC(=O)c1ccccc1N(C)S(C)(=O)=O", "note": "(stereo not drawn)", "Potency": "inactive"}
{"smiles": "CC(=O)c1cccc(NC(=O)CN2C(=O)c3cccnc3Oc3ccc(Cl)cc32)c1", "Potency": "13 µM (active)"}
{"smiles": "Cc1c(Nc2cc(N3CCCC(C)C3)c3nonc3c2[N+](=O)[O-])c(=O)n(-c2ccccc2)n1C", "note": "(stereo not drawn)", "Potency": "inactive"}
{"smiles": "O=C(Nc1cccc(Cl)c1)c1cncn1-c1ccc(F)cc1", "Potency": "inactive"}
{"smiles": "O=S(=O)(/C=C/c1ccccc1)N1CCNCC1", "Potency": "inactive"}
